Experimental data taken from PubChem BioAssay (NCI).
The panel holds about 83,000 compounds, 20% with a hit somewhere; the sample as a whole holds those more often.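 Testing used 96-well plates and a 48-hour single-concentration exposure. Example: -40 means 40% of the starting cells died.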 A number with no mark means an inactive call. The source made the active and inactive calls. The calls were made as follows: active = growth percent below 10; inactive = the rest.

Each molecule was assayed on RXF 393 renal (assay: NCI-60 one-dose screen, 48 h (100 = growth as untreated, 0 = no growth, -100 = all killed)). Details: 10 µM unless noted.

SMILES | growth
O=C(c1nc2ccccc2[nH]1)C1C(c2ccc(F)cc2)C2CC3CCCCC3N2[C@@]12C(=O)Nc1ccc(Cl)cc12 (stereo partly specified) | 9.81% (active)
COc1ccc(/C=C/C(=O)c2ccc3cc(OC)c(OC)cc3c2)cc1OC | 84.2%
O=c1oc2ccc(F)cc2c(=O)n1-c1ccc(Br)cc1F | -0.594% (active)
COc1cc(/C=C2\CN(S(=O)(=O)c3ccccc3)C/C(=C\c3cc(CN4CCCC4)c(O)c(OC)c3)C2=O)cc(CN2CCCC2)c1O | -65.4% (active)
CC(C)C[C@H](C(=O)N[C@@H](C)C(N)=O)N1CC=CCN(O)S1(=O)=O | 119% [5 µM]
CN(C)CCCNCc1ccc(-c2ccc(F)c(Cl)c2)o1 | 16%
O=c1oc2ccc(-c3ccc(F)cc3F)cc2c(=O)n1-c1cccc(C(F)(F)F)c1 | -8.07% (active)
O=C(N=Nc1c(O)[nH]c2ccccc12)c1oc2ccccc2c1CN1CCN(c2ccccc2)CC1 | -67.6% (active)
O=C(Nc1ccc(Br)cc1F)c1cc(F)ccc1O | 4.59% (active)
COc1cc(NC(=O)CCSc2nc3ccccc3c(=O)n2Cc2ccccc2)cc(OC)c1OC | 92.3%
O=C(Nc1ccc(I)cc1F)c1cc(F)ccc1O | -2.46% (active)
COc1nccc2cc3c(=O)n4c(cc5ccccc54)c(=O)n3c12 | 112%
O=C(COc1cc(O)c2c(=O)cc(-c3ccccc3)oc2c1)Nc1ccccc1 | 98.3%
O=c1oc2ccc(-c3ccc(F)cc3F)cc2c(=O)n1-c1ccc(Cl)c(C(F)(F)F)c1 | -3.32% (active)
CCN1CCN(c2cc(C)c3cc(NC(=O)c4ccc(OC)c(OC)c4)ccc3n2)CC1 | 31.1%
COc1ccc(Cn2c(Br)c3c(c2-c2cc(OC)c(OC)c(OC)c2)CCc2sc(NC(C)=O)nc2-3)cc1 | 32.3%
COc1ccccc1C(=O)O/N=C(\N)Cc1cccc2ccccc12 | 102%
O=C(Nc1ccc(Cl)cc1F)c1cc(I)ccc1O | 14.8%
O=C(O)CCC(=O)c1ccc(C2CCCCCC2)cc1 | 115%
CCCCOCc1cc(CN2CCN(C)CC2)c(O)c2ncccc12 | 69%
COC(=O)/C(CCC=C(C)C)=C1\[C@@H](OC(C)=O)C[C@@]2(C)[C@H]1C[C@@H](O)[C@H]1[C@@]3(C)CC[C@H](NCc4ccccc4)[C@@H](C)[C@@H]3CC[C@@]12C | 49.6%
O=C(NC1C(O)OC(CO)C(O)C1O)NS(=O)(=O)c1ccc(Cl)cc1 (stereo unspecified) | 115%
O=C(Nc1ccc(Br)cc1F)c1cc(Cl)ccc1O | -0.138% (active)
CCOC(=O)c1c(C=O)nc2ccccc2c1/C=C/c1ccc(Cl)cc1 | 99.5%
COc1cccc2cc(N(C)c3nc(C)nc4ccsc34)ccc12 | 40%
COc1cc(/C=C/C(=O)c2c(C)nc3ccccc3c2/C=C/c2ccccc2)cc(OC)c1OC | -17.2% (active)
